Results reported in PubChem BioAssay (NCI).
Compounds without any hit were thinned out: in the full panel of roughly 83,000, 20% have a hit.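 Interpretation: 100, growth as untreated; towards 0, rising growth inhibition; 0, no net growth; 0 to -100, cell death. Compounds scoring below 10 were considered active.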 The source made the active and inactive calls.

tested on: KM12 colon; test: NCI-60 one-dose screen, 48 h (100 = growth as untreated, 0 = no growth, -100 = all killed); details: 10 µM unless noted
Protocol: Growth inhibition of the KM12 human tumor cell line is measured as a screen for anti-cancer activity. Cells are grown in 96 well plates and exposed to the test compound for 48 hours. Compounds are tested at a single concentration, which is 10^-5 M for most compounds. The reported endpoint is percent growth (GI% or GIPRCNT), where numbers from 0 - 100% represent growth inhibition, and numbers from -100% - 0 represent cell death. For example, a value of 40 represents 60% growth inhibition. A value of 0 means no net growth occurred over the course of the experiment. A value of -40 indicates 40% of cells at the beginning of the experiment died by the end of the experiment. A value of -100 means all cells are dead at the end of the experiment.
NCI-60 Human Tumor Cell Lines Screen was performed using the standard one-dose NCI protocol, which is described in more detail at https://dtp.cancer.gov/discovery_development/nci-60/default.htm.
Compounds with GIPRCNT values below 10 were considered active. Activity score was based on GIPRCNT using the following formula: […]
Score is 0 for GIPRCNT values of 100 or above, 50 for GIPRCNT values of 0, and 100 for GIPRCNT values of -100.

Row | Compound | growth
1 | CN(C)c1nc(NCCNS(=O)(=O)c2ccc(C3=Nc4c(N)nc(N)nc4NC(c4ccc(C(F)(F)F)cc4)C3)cc2)nc(Nc2ccc(F)cc2)n1 (stereo not given) | -4.83% (active)
2 | CC(C)CSc1nc(NCCc2c[nH]c3ccccc23)c(C#N)c(-c2ccccc2)n1 | 35.3% (inactive)
3 | C=CC[N+](C)(C)CCn1c2ccccc2c2nc3cc(C)c(C)cc3nc21 | 99% (inactive)
4 | CC1CN(c2oc(-c3ccc([N+](=O)[O-])cc3)nc2C#N)CC(C)O1 (stereo not given) | 103% (inactive)
5 | O=C1N/C(=N\c2nccs2)S/C1=C\C=C/c1ccccc1 | 38% (inactive)
6 | CC(=O)Nc1ccc(C(=O)NC(=S)Nc2ccc(S(N)(=O)=O)cc2)cc1 | 97.5% (inactive)
7 | O=C(/C=C/c1ccc(O)c(O)c1)NC1CCOC1O (stereo not given) | 102% (inactive)
8 | N#Cc1c(-c2cccnc2)cc(-c2ccc3ccccc3c2)[nH]c1=O | 92.9% (inactive)
9 | Cc1ccc(-c2nc(C#N)c(S(=O)(=O)N3CCN(S(=O)(=O)c4ccccc4)CC3)o2)cc1 | 77.4% (inactive)
10 | N#Cc1c(-c2cccc(O)c2O)cc(-c2ccc3ccccc3c2)[nH]c1=O | 19.5% (inactive)
11 | COc1c(F)ccc(C(=O)Nc2ccc3nc(NC(=O)C4CCCN(S(=O)(=O)c5ccc(Cl)cc5)C4)sc3c2)c1F (stereo not given) | 78.7% (inactive)
12 | N#Cc1ccc(C(=O)Nn2c(N)cc3ccccc3c2=O)cc1 | 103% (inactive)
13 | COc1cc2nc(SCc3ccccc3)n(-c3ccc(Cl)cc3)c(=O)c2cc1OC | 40.5% (inactive)
14 | Cc1cc2nc3c([nH]c2cc1C)c1ccc(=O)cc1n3CCN(C)C | 43.4% (inactive)
15 | Cc1ccc([C@H]2C(C(=O)c3ccc(Cl)cc3)C3(N[C@@H]2c2ccccc2)C(=O)Nc2ccc(Br)cc23)cc1 (stereo not given in full) | 39% (inactive)
16 | Cc1cc2nc3c4ccccc4n(CCCN(C)C)c3nc2cc1C | -8.99% (active)
17 | O=c1[nH]c2ccccc2cc1CSc1nccc(-c2ccc3ccccc3c2)n1 | 69.6% (inactive)
18 | C[C@H]1CN(C(=O)c2ccc3c(NNC(=O)c4ccncn4)nc4cc(F)c(F)cc4n23)CCN1 | 37% (inactive)
19 | COc1ccc2c(c1)c(-c1cc(N)n3nc(-c4cn(C)c5ccccc45)cc3n1)cn2C | -60.6% (active)
20 | C=C1CCC2C3(C)COC(c4ccc(F)cc4)OC3CCC2(C)C1CC(O)C1=CCOC1=O (stereo not given) | 49.7% (inactive)

Row | Compound | growth
21 | O=C(c1ccccc1)c1ccc2nc(-c3ccc(F)cc3)[nH]c2c1 | 65% (inactive)
22 | O=C(O)c1ccc(-c2ccc(/C=N/NC(=O)c3[nH]c4ccc(Br)cc4c3-c3ccccc3)s2)cc1 | -14.8% (active)
23 | COc1cc(OC)cc(C(=O)Nc2cccc(-c3cn(-c4ccc(S(N)(=O)=O)cc4)nn3)c2)c1 | 87.9% (inactive)
24 | C/C(=N\N=C1/C(=O)Nc2ccc(Cl)cc21)c1ccc2c(c1)Nc1ccccc1S2 | -79.3% (active)
25 | O=C(Cn1c(/C=C/c2ccccc2)nc2ccccc2c1=O)Nc1ccccc1 | 101% (inactive)
26 | O=c1[nH]c2ccccc2cc1CSc1cccc(Nc2nccc(-c3ccc4ccccc4c3)n2)c1 | 95.9% (inactive)
27 | CCCCCCCCc1ccc(C(=O)Nc2ccc(C)cc2C(=O)O)cc1C | 79.7% (inactive)
28 | COc1ccc(-c2ccnc(SCc3cc4ccccc4[nH]c3=O)n2)cc1OC | 33.7% (inactive)
29 | O=C(Cn1c2c(sc1=O)[C@H]1[C@@H](O)[C@@H](O)[C@H](O)[C@@H]1CS2)N1CCOCC1 | 103% (inactive)
30 | COc1ccc(-c2nnc3ccc(N/N=C/c4ccc(O)cc4)nn23)cc1 | 28.5% (inactive)
31 | CC1CCCCN1CCCNC(=O)N/C(N)=N/c1nc2ccccc2s1 (stereo not given) | 48.2% (inactive)
32 | COc1ccc(/C=N/NC(=O)Cn2nc(Cc3ccc(OC)cc3)c3onc(C)c3c2=O)cc1 | 53% (inactive)
33 | COc1cc2oc(-c3cccc(NC(=O)[C@H](CC(N)=O)NC(=O)OC(C)(C)C)c3)cc(=O)c2c(OC)c1OC | 87.1% (inactive)
34 | COc1cc(-c2ccc(/C=N/NC(=O)c3[nH]c4ccc(Br)cc4c3-c3ccccc3)o2)cc(OC)c1OC | 82.3% (inactive)
35 | CSc1ccc(NC(=O)c2ccc3nn(/C(C#N)=C/c4ccccn4)nc3c2)cc1 | -68% (active)
36 | C#C[C@]1(O)CC[C@H]2[C@@H]3CC=C4c5sc(-c6ccc(O)c(O)c6)nc5CC[C@]4(C)[C@H]3CC[C@@]21C | -76.3% (active)
37 | COc1ccc(C2=NN(c3ccccc3)C(c3ccc(OC)c(OCc4ccccc4)c3)C2)cc1OC (stereo not given) | 97.7% (inactive)
38 | CN1CCN(c2ccc3c(c2)nc(NNC(=O)c2ncccn2)c2cccn23)CC1 | -14.2% (active)
39 | O=C(CN1C(=O)/C(=C/c2ccccc2F)SC1=S)N1CCOCC1 | 99.1% (inactive)
40 | CCOC(=O)C1=C(N)N(c2ccccc2)C2=C(C(=O)CC(C)(C)C2)C1c1cccc(Cl)c1Cl (stereo not given) | 76.6% (inactive)
